# According to ChEMBL document CHEMBL4513216, “Probing the Open Global Health Chemical Diversity Library for Multistage-Active Starting Points for Next-Generation Antimalarials” (ACS Infect Dis, 2020):
# In all, about 69,000 compounds went through this assay and about 8,600 (12%) showed an effect of 50% or more. Many of the other results were omitted from the sample, so strong results are more common in it than they were.
# System: Plasmodium berghei
# Test: Screen against P. berghei liver stage (PbLuc), transformed with Luciferase, at 10uM
# Assay type: functional, HepG2
# Conditions: tested at 10 uM
row,Structure (SMILES),INHIBITION [%]
1,C=Cc1ccc(CN2CCCC3(CNC(=O)c4ccccc4O3)C2)cc1 (stereo not drawn),29.2
2,CC(C)(C)C(=O)N1C[C@H](c2ccsc2)[C@H]2CN(C3CCCCC3)CC[C@H]21,50.8
3,COc1ccc(CN(CCC#N)CCN2CCOCC2)cc1OC,43.4
4,O=C(NCc1nnc2n1CCCCC2)N1CCc2ccccc2C1,41.2
5,NCC1CCC(C(NC(=O)C2CC2)c2ccccn2)CC1 (stereo not drawn),29.3
6,CN1CCC2(CCN(Cc3nccs3)CC2)C1=O,7.15
7,Cc1nc(C)c(C(=O)N2CCCC(c3cnccn3)C2)s1 (stereo not drawn),11.1
8,O=C(NCCCN1CCOCC1)c1ccn(COc2ccccc2)n1,-8.07
9,Cc1cccc(-c2nnn3c2COC(CNS(=O)(=O)C2CC2)C3)c1 (stereo not drawn),44.8
10,CC(C)c1nn(C)c(N(C)C)c1CNCCC(=O)NC1CCCC1,35.8
11,O=C(NC[C@H]1OC[C@@H](NC2CCC(F)(F)CC2)[C@@H]1O)c1ccccc1,59.3
12,CC(C)NC(=O)[C@H]1C[C@@H]2[C@@H](C1)OCCN2Cc1nccs1,16.9
13,N[C@@H]1CCC[C@@H](Oc2ccc(F)cc2Oc2ccccc2)[C@@H]1O,54.4
14,CN(C)CC(=O)N1C[C@@H]2CC[C@H](Oc3ccccc3Cl)[C@@H]2C1,37.5
15,NC(=O)NCC1CCCCN1C(=O)c1cccc(Cl)c1 (stereo not drawn),-17.4
16,CN1CCCCC1c1ncc2c(n1)CCN(Cc1ccc(F)cc1)C2 (stereo not drawn),24.4
17,c1coc(CN2CC[C@@H]3O[C@@H](COCC4CCOCC4)CC[C@@H]32)c1,-30
18,CN(C)CCOC[C@H]1CC[C@H]2[C@H](CCN2C(=O)c2ccoc2)O1,34.6
19,CC(=O)NCC1CCN(c2cc(C)nc(-c3ccncc3)n2)CC1,33.3
20,CC(C)c1ccc(N2CCc3onc(-c4ccc(F)c(F)c4)c3C2)nn1,40.3
21,O=C1COC2(CCN(CC3CC3)CC2)CN1c1cncnc1,-33.3
22,COc1ncc(CN(CCN(C)C)Cc2ccc(C)s2)cn1,63.8
23,O=c1c2cnc(N3CCCCC3)nc2ccn1Cc1ccco1,-33.7
24,CN1CC(=O)N(c2cccc(F)c2)CC12CCN(CC1CC1)C2 (stereo not drawn),19.5
25,CC(c1nc(C2CC2)no1)N1CCN(c2ccc(C#N)cn2)CC1 (stereo not drawn),55.3
26,CN(C)[C@@H]1CCN(c2ncc(F)cn2)[C@H]1Cc1ccccc1,-101
27,Cc1nc(C2CCCN2Cc2ccc(S(=O)(=O)N(C)C)o2)no1 (stereo not drawn),22.3

row,Structure (SMILES),INHIBITION [%]
1,COc1cccc(CCC2CCCN(C(=O)c3ccc(=O)n(C)n3)C2)c1 (stereo not drawn),40.5
2,Cc1ccc(CN2CCO[C@@H]3C[C@@H](C(=O)NC(C)C)C[C@H]32)o1,-26.5
3,c1cnnc(N2CCCC(NCc3nc(-c4ccsc4)no3)C2)c1 (stereo not drawn),59.3
4,Fc1ccccc1CN1C[C@@H](OCc2ccncc2)[C@H]2OCCC[C@H]21,23.5
5,CCCC1COCCN1Cc1ccc(S(=O)(=O)NC)cc1 (stereo not drawn),-6.39
6,Cc1nc2ccc(CN3CC4(CCOC4)CCC3=O)cc2[nH]1 (stereo not drawn),67.4
7,CCN1CCN(c2ccc(C(=O)NCc3cc(C)no3)cc2F)CC1,11.7
8,Cc1nc(N)cc(C2CCN2CCC(N)=O)n1 (stereo not drawn),-4.87
9,CN(C)CCN1CCO[C@H]2CN(C(=O)c3ccsc3)C[C@H]21,6.67
10,CN(Cc1cn2c(n1)CN(C(=O)c1ccc[nH]1)CC2)Cc1ccco1,7.31
11,O=C(Cc1cccs1)N1CCCC(CNS(=O)(=O)Cc2ccccc2)C1 (stereo not drawn),73.6
12,CCn1cnnc1C1CCN(C(=O)c2c(C)oc(C)c2C)CC1,46.7
13,COc1ccc(OCCN(C)c2cc(C)nc(N)n2)cc1,45.4
14,CC(=O)N1CCCC2(CCN(c3nncs3)C2)C1 (stereo not drawn),7.7
15,CCOCC(=O)N1C[C@@H](O)[C@H](N2CCN(c3ccccc3)CC2)C1,-3.25
16,CCn1ccnc1CNC1CC(=O)N(CCc2cccc(Cl)c2)C1 (stereo not drawn),-6.39
17,COc1ccc(-c2cc(C3(O)CCCC3)on2)cc1,-111
18,Cc1cc(N(C)Cc2snnc2C)nc(-c2cccnc2)n1,-26.2
19,CCc1ccc(C(=O)NC2CCN(c3ccn(C)n3)C2)o1 (stereo not drawn),62.4
20,CCOc1ccc(SCCS(=O)(=O)CC)cc1,3.84
21,COC(=O)c1cccc(C(=O)N2CCN(C(=O)N(C)C)CC2(C)C)c1,68.6
22,CN1CC(=O)N(c2cccnc2)CC12CCN(C(=O)C1CCCCC1)C2 (stereo not drawn),31.2
23,Cc1ccccc1OCCCC(=O)NCC1CN(C)CCO1 (stereo not drawn),22.265
24,CN(C)CC1CN(C(=O)NCc2ccccc2)Cc2nccn2C1 (stereo not drawn),13.5
25,CC(C)CCN1CCc2cc(C(=O)N(C)C)c(NCC3CC3)nc2CC1,-35
26,Cc1ccc(C)c(Oc2cc(-n3nc(C)c(C#N)c3N)nc(C)n2)c1,55.6
